Results: PubChem BioAssay (NCATS)
Inconclusive results are not listed. A number with no mark means an inactive call. Activity calls are given as the source filed them. Calls come from the whole dose curve; as a rule, active = well fitted inhibition curve with a large enough effect; inconclusive = small, poorly fitted or top-dose-only effect, or effect the other way; inactive = flat fitted curve, though single readings scatter.

target: D(1A) dopamine receptor (Homo sapiens) (UniProt P21728); assay: HTS Assay for Allosteric Agonists of the Human D1 Dopamine Receptor: Primary Screen for Antagonists (AID 488983); conditions: D1 receptor cell assay, antagonist mode, qHTS titration; series mostly up to 41.8 µM; activity change, negative = inhibition: at the top concentration; note: nearly all actives have a fitted effect of over 65% in size
Source text: Dopamine receptors (DARs) are involved in the etiology and/or therapy of a number of neuropsychiatric and endocrine disorders. For instance, all receptor-based antiparkinsonian drugs work via stimulating the […] DAR subtype whereas all FDA-approved antipsychotic agents are antagonists of this receptor. […] There are three different types of allosteric modulators that we are seeking, two of which will stimulate or augment receptor signaling, allosteric agonists and potentiators, while the third, allosteric antagonists, will attenuate receptor signaling. The present primary screening assay measures compound agonism by tracking calcium flux in a […], inducible Hek293 Trex D1 cell line.
Freshly passaged cells are plated in 1536 well black, clear bottom plates at a density of 4000 cells/well in 3 ul of complete media containing 1x tetracycline inducer. After an overnight incubation at 30 C in 5% CO2, cells are loaded with 2 ul of the no wash Calcium Assay Kit (ABD Bioquest) and incubated at room temperature for 30 to 90 minutes. A 10 cycle (1 second/cycle) baseline measurement is taken and then the FDSS online 1536 pintool delivers 23 nl of compound library (as well as dopamine controls) to the plate. The plate is measured for kinetically at 1 cycle/sec for 180 seconds and is considered to be the agonist portion of the assay (eg, compounds which activate a positive calcium response during this portion are flagged as potential agonists). Following the 180 second read, 1 ul of an EC80 of dopamine is delivered by an onboard pipette head. Measurements are taken kinetically for an additional 180 seconds.
% is set by controls: 0 for no effect and ±100 for the full control effect; potency is the fitted concentration of half-maximal effect.

Chain of D(1A) dopamine receptor (Homo sapiens) (P21728 whole entry, looked up): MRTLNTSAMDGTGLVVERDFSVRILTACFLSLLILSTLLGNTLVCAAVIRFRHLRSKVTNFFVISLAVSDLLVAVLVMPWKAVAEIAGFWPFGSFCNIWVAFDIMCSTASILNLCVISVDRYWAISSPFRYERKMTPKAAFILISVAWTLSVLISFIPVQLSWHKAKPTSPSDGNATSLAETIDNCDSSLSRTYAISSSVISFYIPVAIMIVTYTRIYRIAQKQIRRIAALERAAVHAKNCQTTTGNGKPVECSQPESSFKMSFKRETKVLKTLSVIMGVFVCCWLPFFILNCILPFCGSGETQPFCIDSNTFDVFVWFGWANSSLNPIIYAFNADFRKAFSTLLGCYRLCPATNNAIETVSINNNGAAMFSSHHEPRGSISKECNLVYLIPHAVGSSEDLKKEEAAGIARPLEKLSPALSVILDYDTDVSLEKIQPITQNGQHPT

| Structure (SMILES) | activity change, negative = inhibition [%] | Potency |
| --- | --- | --- |
| O=C1CCC(c2ccc(-n3ccnc3)cc2)=NN1 | 0.7 |  |
| CCCC1O[C@@H]2C[C@H]3[C@@H]4CCC5=CC(=O)C=C[C@]5(C)[C@H]4[C@@H](O)C[C@]3(C)[C@]2(C(=O)CO)O1 (some centres not stated) | 16.5 |  |
| CC(=O)O[C@H]1C[C@@H]2CC[C@@H]3[C@H](CC[C@@]4(C)[C@H]3C[C@H]([N+]3(C)CCCCC3)[C@@H]4OC(C)=O)[C@@]2(C)C[C@@H]1[N+]1(C)CCCCC1 | 3.59 |  |
| CC[C@H](C)C(=O)O[C@H]1CCC=C2C=C[C@H](C)[C@H](CC[C@@H]3C[C@@H](O)CC(=O)O3)[C@H]21 | 10.9 |  |
| C[N+]1(CCCCC[N+]2(C)CCCC2)CCCC1 | 4.2 |  |
| N[C@H](CO)C(=O)O | 1.83 |  |
| Nc1cc(Cl)c(NC2=NCCN2)c(Cl)c1 | 3.95 |  |
| COc1cc(NS(C)(=O)=O)ccc1Nc1c2ccccc2nc2ccccc12 |  | 1120 nM (active) |
| CC(C)COC(=O)OCN1C(=O)CN(CCN2CC(=O)N(COC(=O)OCC(C)C)C(=O)C2)CC1=O | 10.3 |  |
| CC1(C)CCC(NC(=O)[C@@H](N)CCC(=O)O)CC1 | 11.3 |  |
| C1CCc2nnnn2CC1 | -7.88 |  |
| COc1cc2c(cc1O)CC[C@@H]1[C@@H]2CC[C@]2(C)[C@@H](O)CC[C@@H]12 | -4.05 |  |
| C[C@@H]1C(=O)NC2=Nc3cccc(Cl)c3CN21 | -7.83 |  |
| C[C@]12CC[C@@H]3c4ccc(O)cc4CC[C@H]3[C@@H]1CC[C@@H]2O | 17.6 |  |
| O=C(O)c1cc2cc(Cc3cccnc3)ccc2o1 | 10.5 |  |
| CCC(NC(C)C)C(O)c1ccc(O)c(O)c1 (configuration not stated) | 2.75 |  |
| CN1C2CCC1CC(OC(=O)c1c[nH]c3ccccc13)C2 (configuration not stated) | 3.05 |  |
| CCCn1c(=O)[nH]c(=O)c2[nH]cnc21 | -2.8 |  |
| CC(CCc1ccccc1)NCC(O)c1ccc(O)c(C(N)=O)c1 (configuration not stated) | 15.4 |  |
| N[C@@H](Cc1cnc[nH]1)C(=O)O | 6.95 |  |
| Oc1ccc(O)cc1 | 8.31 |  |
| COC(=O)[C@H]1[C@H]2C[C@H]3c4[nH]c5ccccc5c4CCN3C[C@H]2CC[C@@H]1O | 3.05 |  |
